Our source for the inhibition values is PubChem BioAssay AID540336 (Broad Institute, 2011).

Hit rate of the full screen: of about 330,000 compounds, about 520 (0.16%) were called active.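 The calls were made as follows: active = inhibition of at least 50% in every replicate; inconclusive = best replicate reaches 50% inhibition but some replicates fall short; inactive = the rest.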 This excerpt belongs to a sample that is enriched for actives.

The target of this test is Histone acetyltransferase RTT109 (Candida albicans (strain SC5314 / ATCC MYA-2876)) (UniProt Q5AAJ8). The test can be described thus: Rtt109-Vps75 histone acetyltransferase blockade – biochemical, ThioGlo CoA-SH fluorescence, plate reader, primary screen (AID 540336). Conditions: purified Rtt109/Vps75, ThioGlo CoA-SH fluorescence, 4 h; at 34.9 µM; stronger effect = higher value.
Chain of Histone acetyltransferase RTT109 (Candida albicans (strain SC5314 / ATCC MYA-2876)) (Q5AAJ8 whole entry, looked up): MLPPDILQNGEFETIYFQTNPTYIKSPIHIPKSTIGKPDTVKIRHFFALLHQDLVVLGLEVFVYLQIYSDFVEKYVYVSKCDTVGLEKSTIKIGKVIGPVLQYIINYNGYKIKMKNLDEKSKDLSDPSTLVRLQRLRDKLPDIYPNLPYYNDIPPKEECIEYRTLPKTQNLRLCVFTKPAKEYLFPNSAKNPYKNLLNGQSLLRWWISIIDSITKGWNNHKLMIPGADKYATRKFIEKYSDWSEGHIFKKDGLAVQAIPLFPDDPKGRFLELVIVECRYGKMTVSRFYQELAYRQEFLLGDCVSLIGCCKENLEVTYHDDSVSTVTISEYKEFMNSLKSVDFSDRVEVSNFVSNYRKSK
By inhibition is commonly meant the relative decrease from the control value, in per cent. Regarding `COc1ccc(Cn2cc(CN3CCS(=O)(=O)N(Cc4ccc(-c5cccc(Cl)c5)cc4)C(C)C3=O)nn2)cc1` (stereo unspecified), the inhibition was 11.2% (inactive). `COc1ccc(CC(=O)NC(C)c2ccc(Cl)c(Cl)c2)cc1S(=O)(=O)N1CCOCC1` (stereo unspecified): the inhibition is -2.98% (inactive). To `O=C(OC12CC3CC(CC(C3)C1)C2)c1ccc(NCc2cc(O)ccc2O)cc1` belongs -1.56% (inactive); to `CCN(CC)CCCC(C)n1c2nc(=O)[nH]c(=O)c-2nc2cc(Cl)ccc21` (stereo unspecified), 1.9% (inactive); to `Cc1c(CCOC(=O)c2cc([N+](=O)[O-])ccc2Cl)sc[n+]1CCCCS(=O)(=O)[O-]`, 12.5% (inactive).

Take `CCCCN(C(=O)c1cccc(N2C(=O)c3ccccc3C2=O)c1)c1c(N)n(CCCC)c(=O)[nH]c1=O`: the inhibition was 6% (inactive). For the compound `CCN(CC)CCOc1ccc2c(c1)C(=NNC(=O)c1ccccn1)c1cc(OCCN(CC)CC)ccc1-2`, the inhibition is 72.5% (active). To `CCOc1ccc(-n2c(SCC(=O)Nc3ccc(OC)cc3)nc3sc4c(c3c2=O)CCN(C)C4)cc1` belongs 11.2% (inactive); to `CC(=O)Nc1ccc(NC(=O)COc2ccccc2C(=O)Nc2cccc(Cl)c2Cl)cc1`, -5.99% (inactive). Take `CC(=O)N(c1ccc2oc(=O)sc2c1)S(=O)(=O)c1ccc(C)cc1`: the inhibition was 134% (active). Turning to `CCSc1nc2sc3c(c2c(=O)n1-c1ccc(C)cc1)CCN(C)C3`, the inhibition was 8.04% (inactive).

On to `COc1ccc2c(c1)C(=O)CC(c1ccccc1)O2` (stereo unspecified), for which the inhibition was -1.45% (inactive). Turning to `CC1C(C)N(C(=O)CCl)c2ccccc2N1C(=O)CCl` (stereo unspecified), the inhibition is -6.55% (inactive). To `COc1ccc(Cl)cc1C=CC=NNC(=O)c1ccncc1` belongs -2.75% (inactive); to `CCCCNC1(C#N)CCN(Cc2ccccc2)CC1`, 0.637% (inactive); to `C=CCn1c(=O)n(C)c2c(=O)n(C)c(=O)n(C)c21`, 1.91% (inactive). `CC(=O)Nc1c2c(nn1-c1cccc(C)c1)CSC2`: the inhibition is -4.46% (inactive). To `CC/C(=C(/c1ccccc1)c1ccc(OCC[N+](C)(C)C)cc1)c1ccccc1` belongs -16.1% (inactive). As to `CC/C(=C\c1ccc(Cl)cc1)c1ccncc1`, the inhibition is -6.6% (inactive).

`O=c1[nH]n2c(-c3ccccc3)nc(O)c2c2ccccc12`: the inhibition is -9.47% (inactive). `CCc1c(Nc2ccccc2C)nc(N)[nH]c1=O`: the inhibition was -5.27% (inactive).

As for `Cc1ccc(S(=O)(=O)c2cc3c(=O)n4cccc(C)c4nc3n(CCc3ccccc3)c2=N)cc1C`, the inhibition was 0.852% (inactive).

Regarding `Cc1cccc2sc(N(CCCN(C)C)C(=O)CCS(=O)(=O)c3ccccc3)nc12`, the inhibition was 30.9% (inactive). To `O=C(c1ccc2c(c1)C(=O)N(Cc1ccncc1)C2=O)N1CCN(S(=O)(=O)c2ccc(OC(F)(F)F)cc2)CC1` belongs 5.03% (inactive); to `S=C(Nc1ccccc1)Nc1ccc2ccccc2c1`, 0.68% (inactive).

For `COc1ccc(CNCCCn2cnc3c(OCc4ccccc4)ncnc32)cc1`, the inhibition was -0.493% (inactive). To `OCC1(CO)CC2(C1)CC(CO)(CO)C2` belongs -0.212% (inactive); to `O=c1[nH]c2ccccc2n2c(-c3ccccc3)nnc12`, 127% (active). As to `NC(=O)C1(Nc2ccccc2Cl)CCCC1`, the inhibition was -1.87% (inactive). For `O=c1nc(NO)ccn1C1CCCO1` (stereo unspecified), the inhibition was -2.47% (inactive). To `CN(C)C(CNC(=O)c1cc2ccccc2o1)c1ccccc1` (stereo unspecified) belongs 2.45% (inactive); to `Cc1cc2c(cc1C)NC1(C[C@H]3CCC(=O)N4CC[C@@H](C1)[C@@H]34)C(=NC(C)(C)CC(C)(C)C)N2` (stereo partly specified), -1.37% (inactive). To `CCOc1ccc(-n2c(SCC(=O)OC)nc3sc4c(c3c2=O)CCN(C)C4)cc1` belongs -6.79% (inactive); to `O=[N+]([O-])c1ccc(C=NN=Cc2ccc([N+](=O)[O-])cc2)cc1`, -12.3% (inactive). As for `Nc1ccccc1SC(C[N+](=O)[O-])c1ccccc1` (stereo unspecified), the inhibition was 108% (active).

Consider `COC(=O)c1c(C)oc2ccc(N(C(=O)Oc3ccccc3)S(=O)(=O)c3ccccc3)cc12`, for which the inhibition was 0.88% (inactive).

`Cc1cccc(NC(=S)N2CCC(C(=O)c3ccc(F)cc3)CC2)c1`: the inhibition was -3.47% (inactive). To `CCn1c(SCC(=O)Nc2ccc(Br)cc2)nc2sc3c(c2c1=O)CCN(C)C3` belongs 51.8% (active); to `O=C(COc1ccccc1)Nc1ccc(C(=O)N2CCCC2)cc1`, 28.7% (inactive).

Regarding `CCC1([N+](=O)[O-])COC(c2ccc(C)cc2)OC1` (stereo unspecified), the inhibition was -3.32% (inactive). To `CSc1ccc(NC(=O)/C=C/C(=O)O)cc1` belongs 63.6% (active); to `COc1cccc(CNC(=O)CCCC(=O)Nc2cccc([N+](=O)[O-])c2)c1`, -7.21% (inactive); to `NC(=O)C1CCN(C(=O)c2cc(S(=O)(=O)N3CCN(c4ccccc4)CC3)ccc2Cl)CC1`, -0.602% (inactive). To `CC(C)=CCc1ccc(O)c(=O)cc1C(C)C` belongs 6.99% (inactive). Take `O=C(Nc1ccccc1Cl)O/N=C(/c1ccccc1)c1ccccn1`: the inhibition is -0.825% (inactive). To `CNc1nc(=O)n(C2CCCO2)cc1C` (stereo unspecified) belongs 12.5% (inactive). On to `CC(NC(=O)c1ccccc1)C(=O)OCC(=O)Nc1cccc(S(=O)(=O)N2CCCC2)c1` (stereo unspecified), for which the inhibition is 9.23% (inactive). To `O=C(Nc1ccc(S(=O)(=O)N2CCOCC2)cc1)C1CCN(S(=O)(=O)c2ccc(Cl)cc2)CC1` belongs 1.41% (inactive); to `COc1ccc2c(c1)c(=Cc1ccc(N(C)C)cc1)c1cc(-c3ccccc3)[n+](C)n12`, 14.8% (inactive); to `O=C(Nc1ccccc1)Oc1cccc2cccnc12`, 1.03% (inactive). On to `Cc1ccc(C(=O)CSc2ccccc2C(=O)O)cc1`, for which the inhibition is -2.24% (inactive). In the case of `COc1cc(C(=O)N2CCN(S(=O)(=O)c3ccc(C(C)C)cc3)CC2)ccc1OCC(=O)N1CCOCC1`, the inhibition was -4.48% (inactive). Consider `O=C(Nc1ccccc1Cl)c1ccccc1S(=O)(=O)c1ccccc1[N+](=O)[O-]`, for which the inhibition was 22.9% (inactive). Regarding `COc1ccc(C(=O)N(C)Cc2ccc(OC)c(OC)c2OC)cc1S(=O)(=O)N1CCOCC1`, the inhibition is 1.9% (inactive). On to `CC(C)c1cc(CN2CCOCC2)cc(C(C)C)c1O`, for which the inhibition is -6.21% (inactive).

For `CC(=O)Nc1cccc(-c2csc(Nc3cccc(C)n3)n2)c1`, the inhibition is 65% (active). For the compound `O=C1/C(=C\c2ccc([N+](=O)[O-])cc2)CS(=O)(=O)C/C1=C/c1ccc([N+](=O)[O-])cc1`, the inhibition was -5.87% (inactive).

For the compound `CN(C)S(=O)(=O)Oc1ccccc1C(=O)Nc1ccccc1Cl`, the inhibition is 58.3% (active). Take `Nc1cc2c(cc1Br)-c1ccc(F)cc1C2=O`: the inhibition was -11.8% (inactive).

On to `Cc1ccc(SC(CC(=O)c2ccc(C(C)(C)C)cc2)C(=O)O)cc1` (stereo unspecified), for which the inhibition was 142% (active). To `COCCN(C(=O)C(C)N1C(=O)c2ccccc2C1=O)c1c(N)n(CC(C)C)c(=O)[nH]c1=O` (stereo unspecified) belongs -5.79% (inactive); to `O=[N+]([O-])c1cc2ccccc2nc1-c1ccccc1`, 2.85% (inactive). Regarding `COc1ccccc1NC(=O)C[n+]1ccccc1`, the inhibition is -9.21% (inactive). `COC(=O)c1c(NC(=O)CSc2nncs2)sc2c1CCCCC2`: the inhibition was -2.31% (inactive). `COC(=O)C1CC2=C(CC(C)(C)CC2=O)N(c2ccccc2)C1=O` (stereo unspecified): the inhibition was -0.664% (inactive). To `CCN(CC(=O)Nc1c(F)cccc1F)C(=O)Cc1cccs1` belongs -5.91% (inactive); to `CC1CN(Cc2ccco2)C(=S)N(c2ccccc2)C1=O` (stereo unspecified), 3.62% (inactive). For `CCC(=O)N(CCc1ccccc1)Cc1cc2cc(C)ccc2[nH]c1=O`, the inhibition was 54.1% (active). Regarding `O=C1c2ccccc2C(=O)C1C(=O)C1CC1`, the inhibition was 0.0105% (inactive). To `Cc1ccc(S(=O)(=O)n2oc(=O)c(C3CCCCC3)c2N)cc1` belongs 0.705% (inactive); to `COc1cc2c(cc1O)C(SC)=NC(C)(C)C2`, 85% (active); to `COc1cc2c(cc1OC)C1C(=O)c3cc(OS(C)(=O)=O)c(OC)cc3C1N(C)C2=O` (stereo unspecified), -1.27% (inactive). To `CC(C)C[C@H]1CN([C@@H](CC(C)C)CN2CCC[C@@H]2CN2C(=O)C(=O)NC[C@@H]2Cc2ccccc2)C(=O)C(=O)N1CCc1ccccc1` belongs 3.1% (inactive). To `CCCCc1nnc(NC(=O)CSc2nc(C)cc(=O)[nH]2)s1` belongs -0.892% (inactive).

Turning to `CCCCN1CC(CO)Oc2cccc(F)c2S1(=O)=O` (stereo unspecified), the inhibition is -0.514% (inactive). With `COc1ccc(CN2CC(C(=O)NCCN3CCN(c4ccccc4F)CC3)CC2=O)cc1` (stereo unspecified), the inhibition was -11.1% (inactive). Consider `NC(=O)c1ncn([C@@H]2O[C@H](CNCc3cnc(N4CCOCC4)s3)[C@@H](O)[C@H]2O)n1`, for which the inhibition was 0.868% (inactive).

For the compound `CC(C)(C)c1nnc2sc(SCC(O)=C(C#N)c3nc4ccccc4[nH]3)nn2c1=O`, the inhibition is -1.69% (inactive). To `Cc1c(CCO)sc[n+]1CC(=O)OC12CC3CC(CC(C3)C1)C2` belongs 2.54% (inactive). As to `CC(C)(C)C(=O)Nc1cccc(-c2ccc[nH]2)n1`, the inhibition is -1.5% (inactive). As to `CC(=NNC(=S)N1CCCCCC1)c1ccccn1`, the inhibition was 16.2% (inactive). To `Cc1ccc2[nH]c(=O)c(CN(CCCN(C)C)C(=O)Nc3cccc(Cl)c3)cc2c1` belongs 6.58% (inactive). For the compound `COc1ccccc1NC(=O)/C=C/C(N)=O`, the inhibition was 121% (active). To `COc1cc(OC)c(C(=O)NNC(=O)c2ccc(NS(=O)(=O)c3cccs3)cc2)cc1OC` belongs -0.841% (inactive); to `Cc1cccc(N2CCN(c3ccc(NC(=O)/C=C\C(=O)O)cc3)CC2)c1`, 3.01% (inactive); to `COc1cccc2oc(CCc3ccccc3)cc(=O)c12`, -16.8% (inactive). Consider `CC(C)c1ccc(C=NNc2ccc([N+](=O)[O-])cn2)cc1`, for which the inhibition is 4.1% (inactive).

In the case of `Cn1c(=O)[nH]c2c(c(C(=O)O)nn2C)c1=O`, the inhibition was 7.13% (inactive).

Consider `O=C1NCC(Nc2ccccc2)C(=O)N1` (stereo unspecified), for which the inhibition is -4.85% (inactive). In the case of `Cc1ccc(C(=O)CNc2ccc(F)cc2)cc1`, the inhibition was -2.53% (inactive). In the case of `C=CCCC(=O)N1C[C@H]2CON(C)[C@H]2C[C@H]1c1cccc(Nc2ccccc2)c1`, the inhibition was 7.97% (inactive).
